# Screens from PubChem.
# MITF primary = MITF inhibitors, primary screen, biochemical, AlphaScreen, human; Microphthalmia-associated transcription factor (Homo sapiens), O75030; AlphaScreen MITF homodimerization, bead proximity signal; inhibition, % at 2.6 µM; actives 0.91% (n = 650,000); AID 1259374, 2018; in the data active = inhibition above about 50%
# GPR151 activ = activators of human GPR151, primary screen, cell-based, PathHunter beta-arrestin, luminescence. PathHunter beta-arrestin GPR151 cells. G-protein coupled receptor 151 (Homo sapiens), Q8TDV0. activation, % at 11.2 µM. actives 1% (n = 650,000). AID 1508602, 2020; in the data active = activation above about 4.9%
# FBW7 act = FBW7 E3 ligase activators, primary screen, biochemical, AlphaScreen, human; F-box/WD repeat-containing protein 7 (Homo sapiens), Q969H0; AlphaScreen FBW7–phospho-cyclin E peptide binding, activator screen; normalized activity (activation), % at 26.1 µM; actives 0.13% (n = 650,000); AID 1259310, 2017; in the data active = normalized activity above about 1.9%;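 also: purified mutant Fbw7 with reduced substrate affinity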
# Target sequence (Q969H0 whole entry, looked up): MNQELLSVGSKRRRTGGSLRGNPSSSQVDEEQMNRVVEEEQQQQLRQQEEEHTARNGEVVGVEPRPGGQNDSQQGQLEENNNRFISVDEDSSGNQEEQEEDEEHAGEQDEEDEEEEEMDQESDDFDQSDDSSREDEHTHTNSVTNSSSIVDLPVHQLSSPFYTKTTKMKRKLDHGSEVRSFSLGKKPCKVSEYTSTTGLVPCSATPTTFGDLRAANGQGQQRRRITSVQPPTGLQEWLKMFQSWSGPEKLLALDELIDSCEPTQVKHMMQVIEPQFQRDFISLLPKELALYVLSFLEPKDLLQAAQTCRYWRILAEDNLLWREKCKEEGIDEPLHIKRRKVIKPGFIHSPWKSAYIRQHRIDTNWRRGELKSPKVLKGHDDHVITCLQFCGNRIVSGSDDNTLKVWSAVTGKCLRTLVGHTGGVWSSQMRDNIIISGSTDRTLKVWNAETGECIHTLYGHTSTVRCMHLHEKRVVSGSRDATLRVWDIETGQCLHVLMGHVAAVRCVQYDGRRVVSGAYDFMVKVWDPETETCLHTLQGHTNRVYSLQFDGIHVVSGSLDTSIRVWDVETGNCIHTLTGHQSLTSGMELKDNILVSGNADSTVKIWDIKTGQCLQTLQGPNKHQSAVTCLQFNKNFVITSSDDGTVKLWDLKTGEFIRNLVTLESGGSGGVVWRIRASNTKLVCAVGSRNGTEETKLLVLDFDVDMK
# TEAD-YAP inh = TEAD-YAP interaction inhibition, primary screen, TEAD-YAP interaction inhibitor project, luminescence, HEK-TIYL cells; actives 1.4% (n = 640,000); inhibition, % at 9.12 µM; TEAD-Gal4/YAP UAS-luciferase luminescence; in the data active = inhibition above about 32%
# GPR151 conf act = GPR151 activators, triplicate retest, confirmation, cell-based, PathHunter beta-arrestin, luminescence; shares compounds with GPR151 activ; GPR151 PathHunter beta-arrestin cells, 90 min; % of EA-reagent control over plate median; activation, % at 11.2 µM; 6,700 tested, under 10 active; AID 1508609, 2020;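 active = mean percent activation across replicates above the confirmation screen cutoff of 4.91%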
# GPR119 counter = GPR119 activators in beta-arrestin cells, counter-screen for GPR151 activator project, cell-based, PathHunter beta-arrestin, luminescence, triplicate; shares compounds with GPR151 activ; 90 min; 0 = compound-well median, 100 = enzyme-acceptor control; activation, % at 11.2 µM; actives 0.3% (n = 6,700); AID 1508611, 2020;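 active = mean percent activation in the counterscreen above 29.09%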;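 also: counterscreen on off-target GPR119 to flag nonselective hits from the GPR151 activator screen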
# A number is an active result; i = inactive; nt = no result shown. Sampled rows, rich in hits. Any-hit rate of the full collection: about 3.5%.
SMILES,MITF primary,GPR151 activ,FBW7 act,TEAD-YAP inh,GPR151 conf act,GPR119 counter
O=C(Cn1ncc2c(Cl)cccc21)NCc1cccc(Br)c1,i,6.5,i,i,i,i
COc1ccc(CNC(=O)c2cc(-c3cn[nH]c3)ccc2NC(=O)C2COc3ccc(OC)cc3C2)cc1 (stereo unspecified),i,i,i,i,nt,nt
O=C(c1ccco1)N1CCN(c2nc3ccccc3n3cnnc23)CC1,i,i,i,i,nt,nt
Cc1cccc(N2C(=O)C3CC=CCC3C2=O)n1 (stereo unspecified),i,i,i,i,nt,nt
Cc1sc2c(c1C)CN(Cc1ccccn1)CN2C(=O)c1ccco1,i,i,i,i,nt,nt
Cc1cccc(NC(=O)CSc2nnc(NC(=O)CC(C)C)s2)c1,i,i,i,i,nt,nt
Cc1cccnc1NC(=O)C(NS(=O)(=O)c1cccc2nsnc12)c1ccccc1 (stereo unspecified),i,i,i,i,nt,nt
O=C(c1n[nH]c(=O)c2ccccc12)N1CCCCCC1,i,5.6,i,i,i,i
CCC(Sc1nc2nc(C)c(Cc3ccc(F)cc3Cl)c(C)n2n1)C(=O)Nc1ccccc1OC (stereo unspecified),i,5.4,i,i,i,i
COc1ccc(-c2csc(NC(=O)c3ccc(S(=O)(=O)N4CCCC4)cc3)n2)c(OC)c1,i,5.5,i,i,i,i
CCOc1ccc(/C=N/n2c(C)nc3ccccc3c2=O)cc1,i,i,i,i,nt,nt
COc1ccc(CCNc2cc(C)nc(Nc3ccc(-n4ccnc4)cc3)n2)cc1,i,5.3,i,76.9,i,53.8
CC(C)(C)c1ccc(C(=O)NCC(=O)OCC(=O)c2ccc3c(c2)NC(=O)CO3)cc1,i,i,i,i,nt,nt
O=C(CSCC(=O)N1CCCCC1)Nc1nc(-c2ccc(Cl)s2)cs1,i,6.1,i,i,i,i
COc1ccc(NC(=O)c2cc(CC(C)C)oc2C)cc1,i,i,i,i,nt,nt
CCc1cccc(C)c1NC(=S)NN,i,6.2,i,i,i,i
COc1cc(Nc2nc3c(NCCO)ncnc3n2C(C)C)cc(OC)c1OC,i,i,i,i,nt,nt
CCc1ccc(N(CC(=O)Nc2cccc(F)c2)S(C)(=O)=O)cc1,i,i,i,i,nt,nt
OC1CCN(Cc2c(F)cccc2F)CC1,i,5.9,i,i,i,i
COc1ccc(NC(=O)C(=O)NC2CCCCCC2)c(OC)c1,i,5.3,i,i,i,i
CCc1ccc(C2=CC(c3cccc(OC)c3)n3ncnc3N2)cc1 (stereo unspecified),i,i,i,i,nt,nt
Cc1c(C(=O)N2CCCCCC2)sc2ncn(Cc3ccccc3Cl)c(=O)c12,i,8.5,i,i,i,i
Nc1ccc2oc(-c3ccc(F)cc3)nc2c1,i,i,i,i,nt,nt
COc1ccc(CN2CCC3(CCC(CNS(=O)(=O)C(C)C)O3)CC2)cc1 (stereo unspecified),i,6.3,i,i,i,i
COc1ccc(SCCC(=O)Nc2ccc(Br)cc2)cc1,i,5.2,i,i,i,i
SMILES,MITF primary,GPR151 activ,FBW7 act,TEAD-YAP inh,GPR151 conf act,GPR119 counter
O=C(NCCN1CCOCC1)c1cccc(-n2ncc3cc(Nc4ccccc4Cl)ccc32)n1,i,4.9,i,i,i,i
CC(C)n1cnc2c(NCCO)nc(Nc3ccc(-n4ccnc4)cc3)nc21,i,5.4,i,i,i,i
CCCCCCCCCCCCCCCCCC(=O)OCC,i,i,nt,nt,nt,nt
C=CCn1c(=O)/c(=C/c2ccccn2)s/c1=C(/C#N)C(N)=O,i,i,i,i,nt,nt
CS(=O)(=O)N1CCN(C(=S)NCc2ccc(Cl)cc2)CC1,i,6.8,i,i,i,i
COc1ccc(CNS(=O)(=O)c2csc(C(N)=O)c2)cc1,i,i,i,i,nt,nt
O=C(NC1CC1)c1cccc(Nc2ccc(-n3ccnc3)cc2)c1,i,6.2,i,i,i,i
CC1CN(C(=O)CCC(=O)NCCN2CCOCC2)c2ccccc2O1 (stereo unspecified),i,i,i,i,nt,nt
Cc1ccccc1Nc1nc(N)nc(COc2ccc([N+](=O)[O-])cc2Cl)n1,i,5.7,i,i,i,i
Cn1nccc1Nc1nc(NCCCN2CCCC2=O)c2ncn(-c3ccsc3)c2n1,i,i,i,i,nt,nt
CC1(C)CC(NC(=O)COc2ccccc2)CC(C)(CNC(=O)COc2ccccc2)C1 (stereo unspecified),i,5.4,i,i,i,i
COc1ccc2[nH]c3ccc([N+](=O)[O-])cc3c(=O)c2c1,i,5.7,i,i,i,i
COc1cc(N)c(Cl)cc1C(=O)OCCOc1ccc(Br)cc1,i,19.8,i,i,i,i
O=C(Cn1nnc2ccccc2c1=O)N1CCN(c2ccccc2)CC1,i,i,i,i,nt,nt
CCCN(CC(=O)Nc1ccccc1C)C(=O)CCl,i,8.4,i,72,i,i
CCCCC(=O)NC(c1cccs1)c1ccc2ccccc2c1O (stereo unspecified),i,i,i,i,nt,nt
CC1(C(=O)NC2CCCCCC2)CN(S(C)(=O)=O)CC(=O)N1c1ccc(Cl)cc1 (stereo unspecified),i,7.7,i,i,i,i
CCOc1ccc(NC(=O)CN2CCN(c3cccc(Cl)c3)CC2)cc1,i,i,i,i,nt,nt
Cc1cc(-c2nnc3n2CCC3)c(C)n1-c1ccccc1,i,5.7,i,i,i,i
CC(C)n1cnc2c(Nc3ccccc3)nc(Nc3ccc(N4CCOCC4)cc3)nc21,i,i,i,i,nt,nt
COc1ccc(C2C=C(c3ccc(Cl)cc3)Nc3nc(CCCO)nn32)cc1 (stereo unspecified),i,6.1,i,i,i,i
Nc1c(C(=O)Nc2ccc(F)cc2)sc2nc(-c3ccc4c(c3)OCO4)ccc12,i,i,i,i,nt,nt
Cc1ccccc1C(=O)NC(=S)Nc1ccc(Cc2ccncc2)cc1,i,19,i,i,i,i
CCOC(=O)C1=CN(Cc2ccc(F)cc2)C=C(C(=O)OCC)C1c1ccc(OCc2ccccc2)c(OC)c1,i,14,i,i,i,i
O=C(N/N=C/c1ccccc1O)c1ccc(Cl)cc1Cl,i,5.1,i,i,i,i
COc1ccc(/C(O)=C2\C(=O)C(=O)N(c3ccc(C(=O)O)cc3)C2c2ccccc2)cc1 (stereo unspecified),i,9.3,i,i,i,i
CC[C@@H](C(=O)[C@@H](C)[C@@H](O)[C@H](C)CCc1ccc(C)c(O)c1C(=O)O)[C@H]1O[C@](CC)([C@H]2CC[C@](O)(CC)[C@H](C)O2)C[C@@H]1C,i,21,i,i,i,i
